Test systems include SK-MEL-2 melanoma; EKVX NSCLC; SN12C renal; UO-31 renal; TK-10 renal; ACHN renal; CAKI-1 renal; A498 renal; CCRF-CEM leukemia; MOLT-4 leukemia; SR leukemia; OVCAR-8 ovarian; OVCAR-5 ovarian; OVCAR-4 ovarian; SK-OV-3 ovarian; OVCAR-3 ovarian; HS 578T breast; NCI/ADR-RES ovarian; IGROV1 ovarian.
What all share (assay): NCI-60 one-dose screen, 48 h (100 = growth as untreated, 0 = no growth, -100 = all killed)
Common to all, as to conditions: 10 µM unless noted

Compounds without any hit were thinned out: in the full panel of roughly 83,000, 20% have a hit.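 48-hour exposure, single concentration, 96-well plates; percent growth endpoint where 0 means no net growth. Active: below 10.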 Unmarked numbers belong to inactive results. The source made the active and inactive calls.

Take `Clc1ccc2c(c1)N(CCCN1CCCC1)c1ccccc1S2`: the growth with SK-MEL-2 melanoma was 74%; in the experiment on EKVX NSCLC, 51.6%; in the experiment on SN12C renal, 15%; in the experiment on UO-31 renal, 40.1%; in the experiment on TK-10 renal, 82.9%; in the experiment with ACHN renal, 45%. For the same compound, the growth in the experiment with CAKI-1 renal is 56%; in the experiment on A498 renal, 36.6%; in the experiment with CCRF-CEM leukemia it was 36.3%; with MOLT-4 leukemia it was 24.2%; in the experiment on SR leukemia it was -30.1% (active); in the experiment with OVCAR-8 ovarian, 77.1%. The growth was 53.8% in the experiment on OVCAR-5 ovarian; 53.6% in the experiment with OVCAR-4 ovarian; 37.2% in the experiment with SK-OV-3 ovarian; 44% in the experiment with OVCAR-3 ovarian; 42.6% with HS 578T breast; 35.8% in the experiment on NCI/ADR-RES ovarian.
Regarding `Cc1cc(-c2cc(C)c(N)cc2C)c(C)cc1N`, the growth in the experiment on SK-MEL-2 melanoma is 90.5%; in the experiment with EKVX NSCLC, 115%; with SN12C renal it was 89.9%; in the experiment on UO-31 renal, 78.7%; with TK-10 renal it was 101%; with ACHN renal, 92.8%. The growth with CAKI-1 renal was 87.3%; with A498 renal, 105%; in the experiment on CCRF-CEM leukemia, 89.8%; in the experiment with MOLT-4 leukemia, 100%; with SR leukemia, 45.5%; in the experiment on OVCAR-8 ovarian, 103%. In addition, the growth in the experiment with OVCAR-5 ovarian was 97.2%; in the experiment with OVCAR-4 ovarian, 117%; in the experiment on SK-OV-3 ovarian, 95.7%; in the experiment on IGROV1 ovarian, 109%; in the experiment with OVCAR-3 ovarian, 107%; with HS 578T breast it was 107%. Besides, the growth in the experiment on NCI/ADR-RES ovarian was 100%.
For the compound `COc1ccc2c(c1)C(C)Cc1c(ncnc1-n1c(C)nc3ccccc31)N2C` (stereo not drawn), the growth in the experiment with SK-MEL-2 melanoma is 33.9%; in the experiment with EKVX NSCLC, 43.4%; in the experiment with SN12C renal, 35.8%; in the experiment on UO-31 renal, 37.3%; with TK-10 renal it was 57%; with ACHN renal, 51.4%. Further, the growth is 25.2% in the experiment with CAKI-1 renal; -9.67% (active) in the experiment with A498 renal; 18.3% in the experiment with CCRF-CEM leukemia; 20.6% in the experiment on MOLT-4 leukemia; 4.92% (active) with SR leukemia; 38.8% with OVCAR-8 ovarian. In addition, the growth with OVCAR-5 ovarian is 78.3%; in the experiment on OVCAR-4 ovarian it was 58.6%; with SK-OV-3 ovarian it was 31.5%; with OVCAR-3 ovarian, 5.47% (active); in the experiment with HS 578T breast, 2.46% (active); in the experiment on NCI/ADR-RES ovarian, 5.75% (active).
With `CN(C)CCCNc1nc2ccccc2c2c(=O)c3cc(F)ccc3sc12`, the growth in the experiment on SK-MEL-2 melanoma is 87.3%; in the experiment with EKVX NSCLC, 66.3%; with SN12C renal, 61.2%; in the experiment with UO-31 renal, 24.9%; with TK-10 renal, 59.7%; with ACHN renal, 21.5%. The growth is 8.81% (active) with CAKI-1 renal; 26.6% with A498 renal; 10% (active) in the experiment with CCRF-CEM leukemia; -11.2% (active) in the experiment with MOLT-4 leukemia; -37.9% (active) in the experiment on SR leukemia; 45.3% with OVCAR-8 ovarian. The growth in the experiment with OVCAR-5 ovarian is 73.7%; in the experiment with OVCAR-4 ovarian, 36.6%; in the experiment on SK-OV-3 ovarian, 78.1%; in the experiment with IGROV1 ovarian, 40.5%; in the experiment on OVCAR-3 ovarian it was 26%; in the experiment on HS 578T breast, 46.7%. In addition, the growth with NCI/ADR-RES ovarian was 43%.
In the case of `COc1cccc2c(=O)c3c(sc12)c(NCCCN)nc1ccccc13`, the growth is 103% in the experiment on SK-MEL-2 melanoma; 63.6% in the experiment with EKVX NSCLC; 48.4% with SN12C renal; 27.7% in the experiment on UO-31 renal; 65.6% in the experiment on TK-10 renal; 29.4% with ACHN renal. In addition, the growth in the experiment with CAKI-1 renal is 27.5%; in the experiment with A498 renal, 25.2%; in the experiment with CCRF-CEM leukemia, 14.7%; in the experiment with MOLT-4 leukemia, 8.43% (active); in the experiment on SR leukemia it was -7.22% (active); with OVCAR-8 ovarian, 34.8%. Moreover, the growth with OVCAR-5 ovarian is 77.9%; in the experiment with OVCAR-4 ovarian it was 21.8%; in the experiment with SK-OV-3 ovarian, 64.7%; in the experiment on IGROV1 ovarian, 39.3%; in the experiment on OVCAR-3 ovarian, 39.1%; with HS 578T breast, 60%. Also, in the experiment with NCI/ADR-RES ovarian, the growth is 46%.
On to `COC(=O)[C@H](C)NC(=O)NC(=O)NC(=O)CI`, for which the growth with SK-MEL-2 melanoma is 87.7%; in the experiment with EKVX NSCLC it was 107%; with SN12C renal, 47.1%; with UO-31 renal, 78.3%; with TK-10 renal, 70.6%; with ACHN renal, 76.7%. In addition, the growth in the experiment with CAKI-1 renal was -61.3% (active); with A498 renal it was 128%; in the experiment on CCRF-CEM leukemia it was -55.5% (active); in the experiment with MOLT-4 leukemia, -31.7% (active); with SR leukemia, -23% (active); in the experiment on OVCAR-8 ovarian, 97%. The growth is 108% in the experiment on OVCAR-5 ovarian; 64.7% in the experiment with OVCAR-4 ovarian; 107% in the experiment with SK-OV-3 ovarian; -19.2% (active) with OVCAR-3 ovarian; 114% in the experiment with HS 578T breast; 89.7% with NCI/ADR-RES ovarian.
For `COC(=O)C(Cc1ccccc1)NC(=O)NC(=O)NC(=O)CI` (stereo not drawn), the growth in the experiment on SK-MEL-2 melanoma is 94.9%; with EKVX NSCLC, 103%; with SN12C renal, 17.2%; in the experiment with UO-31 renal it was 34.7%; in the experiment on TK-10 renal it was 75.9%; in the experiment with ACHN renal it was 75.7%. In addition, the growth was -69.3% (active) with CAKI-1 renal; 124% in the experiment with A498 renal; -50.8% (active) in the experiment with CCRF-CEM leukemia; -30.7% (active) in the experiment with MOLT-4 leukemia; -41.6% (active) with SR leukemia; 81.8% in the experiment on OVCAR-8 ovarian. For the same compound, the growth in the experiment with OVCAR-5 ovarian was 95.9%; in the experiment with OVCAR-4 ovarian, 57.7%; with SK-OV-3 ovarian, 112%; with OVCAR-3 ovarian, -49.2% (active); in the experiment on HS 578T breast it was 111%; in the experiment with NCI/ADR-RES ovarian, 71.5%.
Take `O=c1c2cc(F)ccc2sc2c(NCCO)nc3ccccc3c12`: the growth in the experiment with SK-MEL-2 melanoma was 102%; in the experiment with EKVX NSCLC, 83.3%; in the experiment with SN12C renal, 98.4%; in the experiment on UO-31 renal, 77.8%; in the experiment on TK-10 renal, 114%; with ACHN renal it was 103%. Besides, the growth with CAKI-1 renal is 90.8%; in the experiment with A498 renal, 80.6%; in the experiment on CCRF-CEM leukemia it was 105%; in the experiment with MOLT-4 leukemia it was 104%; in the experiment with SR leukemia it was 88.9%; in the experiment on OVCAR-8 ovarian, 97.1%. Also, the growth in the experiment with OVCAR-5 ovarian was 108%; in the experiment with OVCAR-4 ovarian, 111%; in the experiment on SK-OV-3 ovarian, 109%; in the experiment with IGROV1 ovarian, 104%; with OVCAR-3 ovarian, 121%; in the experiment on HS 578T breast, 110%. Besides, the growth with NCI/ADR-RES ovarian was 103%.
